This is an account of results in ChEMBL document CHEMBL3988442, “University of Dundee, Small-Polar-MMV Screening Library” (2021).

SMILES strings stand for the structures. Screen size: about 38,000 compounds; about 1,200 (3.2%) showed an effect of 50% or more. The median lay at about -58%. The sample as a whole holds a higher share of strong results than the screen did.

The test system of the assay is Plasmodium falciparum. Nature of the assay: Calibr Malaria Delayed Death Assay SOP. The class given is functional, organism-based. Details: scale not given: in the data most compounds retested in dose-response had high values. The following applies: concentration 4.99e-06 (unit not given; other assays of the set use mol/L).
Turning to `Cc1ccsc1CN(C)Cc1ncccc1C(=O)O`, the “Percent Effect” value was -86.93%.

On to `Cc1nn(C)c(N2CCOCC2)c1CNCc1cccnc1`, for which the “Percent Effect” value stood at -102.1%. Turning to `Cc1ccsc1C(O)CNC(=O)Cc1ccc(F)cc1` (stereo unspecified), the “Percent Effect” value is on record as -29.72%. For the molecule `O=C(O)C(F)(F)F.c1ccc(NC[C@@H]2CCC[C@@H]3CN(c4ncccn4)C[C@@H]32)nc1`, the “Percent Effect” value worked out at 71.6%. Consider `CN(C)C1(CNC(=O)c2c(O)cc(Cl)cc2Cl)CCOCC1`, for which the “Percent Effect” value is recorded as -157.7%.

Consider `COCCN1CC2(CCCN(c3ncc(Cl)cc3F)C2)CCC1=O` (stereo unspecified), for which the “Percent Effect” value is listed as -14.43%.

On to `CCN(CC)C(=O)C1CCCN(CC(=O)Nc2c(C)nn(CC)c2C)C1` (stereo unspecified), for which the “Percent Effect” value was -43.93%. As for `Cn1ccnc1CN1CCCN(C(=O)c2ccc3cc[nH]c3c2)CC1`, the “Percent Effect” value is -18.34%. For `CCCNS(=O)(=O)Cc1ccc(Br)cc1`, the “Percent Effect” value turned out to be -18.14%. `O=C(O)C(F)(F)F.O=C(O)C(F)(F)F.c1cncc(-c2ccc3c(c2)CCC32CCN(Cc3ccco3)CC2)c1`: the “Percent Effect” value amounted to 73.11%.

Regarding `CC(C)Nc1nc2c(c(N(C)C)n1)CCN(Cc1nccn1C)CC2.O=C(O)C(F)(F)F`, the “Percent Effect” value was determined as 53.11%. As to `CS(=O)(=O)NCc1nnc2n1CCN(Cc1cccnc1)C2`, the “Percent Effect” value was -124.8%.

Regarding `O=C(Nc1ccccn1)NC1CCN(c2ccccc2OC(F)F)C1` (stereo unspecified), the “Percent Effect” value is recorded as 9.794%.

As to `O=C(CCn1ccccc1=O)N1CCCC(COc2ccc(F)cc2)C1` (stereo unspecified), the “Percent Effect” value is given as -62.32%. With `CS(=O)(=O)C1(C(=O)NC2CCc3nccn3C2)CCCC1` (stereo unspecified), the “Percent Effect” value is -116.8%. Consider `CCCc1nc(N2CCCC(CCOC)C2)c2cnn(C)c2n1` (stereo unspecified), for which the “Percent Effect” value is given as -84.44%.

On to `CCC(=O)N1CCC2(CC1)CC(CC(=O)NC1CC1)c1ccccc1O2` (stereo unspecified), for which the “Percent Effect” value is recorded as -119.5%. For `Cc1cc(=O)[nH]c(=O)n1COCc1ccccc1`, the “Percent Effect” value is listed as -164.1%. `Cc1cc(N2CCC(N(C)C(=O)c3cccs3)CC2)nc(C)n1`: the “Percent Effect” value is listed as -45.9%. For `CC(C)C[C@H](N)C(=O)N1CCSc2ccccc2C1.Cl`, the “Percent Effect” value is 47.22%. As for `COC(=O)c1ncccc1N1CCC(C(O)c2ccccc2)CC1` (stereo unspecified), the “Percent Effect” value is listed as -12.82%. On to `CCOCC(O)CN1CCN(C(=O)c2ccc(OC)cc2)CC1` (stereo unspecified), for which the “Percent Effect” value was -30.2%.

Consider `O=C(COCCc1ccccc1)N1CCCC(n2cncn2)C1` (stereo unspecified), for which the “Percent Effect” value is -37.64%. For `COc1c(CNCCc2c[nH]c3cc(F)ccc23)c(C(C)C)nn1C`, the “Percent Effect” value worked out at 59.46%. As to `Cc1cc(C)n(-c2cncc(NCCC(=O)NC(C)C)n2)n1`, the “Percent Effect” value was -25.6%. On to `CSc1ncnc(NCc2ccccc2F)c1C#N`, for which the “Percent Effect” value is given as -23.93%.

In the case of `Cc1cccc(NC(=O)CN2C(=O)CC(C)(C)c3ccccc32)n1`, the “Percent Effect” value was -54.59%. The same measure for `Cc1ccc(CN2C[C@@H](c3ccccc3)[C@@]3(CCNC3=O)C2)o1`: -6.391%; for `N#Cc1ccc(OC[C@]23COC[C@H]2CN(Cc2ccccn2)C3)nc1`: -50.77%. The same measure for `CCCN(CCC)C(=O)CN(C)Cc1cnc(C)s1`: -123.6%; for `Cc1nn(C)cc1-c1ccnc(N(C)Cc2noc(C(C)C)n2)n1`: -38.19%. As for `Cc1nc(CN2CCCC2Cn2ccnc2C(C)C)nc2ccccc12` (stereo unspecified), the “Percent Effect” value is listed as 77.09%. Take `O=C(O)C(F)(F)F.O=C(O)C(F)(F)F.c1cnc(N2CCOCC3(CCCN(CC4CCOCC4)C3)C2)nc1` (stereo unspecified): the “Percent Effect” value is reported as -11.39%.

In the case of `CC(=O)Nc1ccn(Cc2ccccc2)n1`, the “Percent Effect” value was -105.1%. As for `Cc1cc(C)n(C2CN(CC(O)COc3ccc(F)cc3)C2)n1` (stereo unspecified), the “Percent Effect” value was -22.32%. To `Nc1cc(C(=O)NC2CCCN(CCCc3ccccc3)C2)ccn1` (stereo unspecified) belongs -86.42%. With `Cc1nc(CN2CCCN(Cc3nc4ccccc4o3)CC2)no1`, the “Percent Effect” value was -14.25%.

In the case of `Cc1ccoc1C(=O)N1CCCC(CNS(C)(=O)=O)C1` (stereo unspecified), the “Percent Effect” value is -23.43%. The same measure for `CC(C)Cn1ncc(C(=O)NS(=O)(=O)C2CCCC2)c1C1CC1`: -142.6%; for `CN(Cc1ccccc1)C(=O)CCNS(=O)(=O)c1cccnc1`: -47.09%; for `COCCN(C)C[C@@H]1CCC[C@@H]2CN(Cc3ccc(OC)nc3)C[C@@H]21.O=C(O)C(F)(F)F.O=C(O)C(F)(F)F`: 78.92%. As to `O=C(O)C(F)(F)F.O=C(O)C(F)(F)F.O=C(O)[C@]12CCCN(Cc3ccsc3)C[C@H]1CN(c1ccccn1)C2`, the “Percent Effect” value was -252.9%. To `COCC(O)CNc1ccc(C#N)cc1C(F)(F)F` (stereo unspecified) belongs -11.9%; to `CCc1cnc(N)nc1NCCn1cc(Cl)cn1`, 54.15%. Regarding `CCc1nc(N)nc(N2CCCC3(CCN(C)CC3)CC2)c1C`, the “Percent Effect” value came to 75.43%. To `Cc1ccc(-c2cccc(N3CCC(NC4CCOCC4)CC3)c2)cc1` belongs -119.9%; to `CC1c2ncc(COCC3CC3)n2CCN1C(=O)c1ccnnc1` (stereo unspecified), 2.24%; to `COc1ccc(NS(=O)(=O)CC2=NC(=O)n3cccc3C2=O)cc1Cl`, -78.67%. `CCN1CCC2(CC1)CC(NCc1cccs1)c1ccccc1O2.O=C(O)C(F)(F)F.O=C(O)C(F)(F)F` (stereo unspecified): the “Percent Effect” value amounted to 85.8%. `Cc1c(C(C)NC2CCOCC2)cnn1-c1ccc(F)cc1F` (stereo unspecified): the “Percent Effect” value was -4.766%. As for `Cn1ccnc1CN1CCCC(CCc2ccc(F)c(F)c2)C1` (stereo unspecified), the “Percent Effect” value is listed as 73.33%. For the molecule `CN(C)C(=O)CO[C@H]1CN(Cc2ccoc2)[C@@H]2COC[C@H]12.O=C(O)C(F)(F)F`, the “Percent Effect” value came out at -8.838%. On to `CCN1CC2(CC1=O)CN(Cc1ccoc1)CCN(C(=O)C(C)C)C2` (stereo unspecified), for which the “Percent Effect” value was -77.86%. As to `c1ccc(OCc2nc(CNCCn3cccn3)cs2)cc1`, the “Percent Effect” value is given as 20.38%. The same measure for `CC(C)(C)c1nc(CNC2CCCN(c3cccnn3)C2)no1` (stereo unspecified): 82.54%; for `CN(Cc1ccco1)[C@@H]1CN(Cc2ccoc2)C[C@@H]2CCCO[C@@H]21`: 59.2%; for `Brc1ccc(C2(NCc3noc(C4CC4)n3)CCC2)cc1`: 8.334%. The same measure for `CC(C)n1cc(N2CC(C(=O)N3CCN(C)CC3)CC2=O)cn1` (stereo unspecified): -61.38%; for `CC(C)N1[C@H](Cn2cccn2)C[C@@H]2CN(Cc3ccoc3)CC[C@@H]21.O=C(O)C(F)(F)F.O=C(O)C(F)(F)F.O=C(O)C(F)(F)F`: 39.12%; for `O=C(CN(CC1CCC1)CC(F)(F)F)N1CCCC1`: -123.3%. With `Cc1nc2c(c(NCC(c3ccccc3C)N(C)C)n1)CCNC2` (stereo unspecified), the “Percent Effect” value was -11.95%.

`CC1CCN(CCNC(=O)c2ccn(-c3ccc(F)cc3)n2)CC1`: the “Percent Effect” value amounted to 59.32%.

For the molecule `CS(=O)(=O)NC1CCCN(Cc2ccc(OCc3ccccn3)cc2)C1` (stereo unspecified), the “Percent Effect” value is given as -34.46%.

In the case of `COc1cccc(CNc2nc(N3CCOCC3)ns2)c1OC`, the “Percent Effect” value is reported as -58.35%.

With `O=C(Cc1ccccc1Cl)NCC1CCN(Cc2ccsc2)CC1`, the “Percent Effect” value is 33.59%.

As to `Cc1nc(CNc2nc(-c3ccco3)nc3c2CCNCC3)n[nH]1`, the “Percent Effect” value is given as -85.54%.

Take `COc1ccc(S(=O)(=O)N2CCC(Cn3ccnc3)CC2)cc1`: the “Percent Effect” value was -82.14%. For the molecule `CC(C)(C)c1oc(C(N)=O)cc1CN1CCCCC(N)C1` (stereo unspecified), the “Percent Effect” value is given as 3.928%. To `Cc1noc(CN(C)CC2CCCN(CCc3ccc(Cl)cc3)C2)n1` (stereo unspecified) belongs -81.63%.

`CCOCC(O)CN1CCN(C(=O)c2ccccc2Cl)CC1` (stereo unspecified): the “Percent Effect” value came to -98.46%. `CSc1ccccc1C(=O)N1C[C@@H](N(C)C)[C@H](c2ccc(C)cc2)C1`: the “Percent Effect” value is -25.73%.
